PubChem BioAssay (EPA / NIEHS)
Inconclusive results are not listed. The source made the active and inactive calls. How the source made its calls, unless noted: active means hit-call score of the fitted dose curve at least 0.9, where 1 is the maximum; inactive means score below 0.9.

Tests used:
[1] = CCTE_Mundy_HCI_Cortical_NOG_NeuriteLength: CCTE's Neurite Outgrowth Assay in rat cortical cells for Neurite Length, Mundy Lab (AID 2284213);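 on AC50: neurites imaged about 48 to 50 h after chemical exposure began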
Summary of the method: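 First, rat primary cortical cells were plated and, 2 h later, given test chemical as a 1/10 dilution. Finally, βIII-tubulin immunostaining enabled automated imaging of neurite length.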

[2] = CCTE_Mundy_HCI_Cortical_Synap_Neur_Matur_NeuriteLength: CCTE's Synaptogenesis and Neurite Maturation Assay in rat cortical cells for Neurite Length, Mundy Lab (AID 2284214)
Summary of the method: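 Cultures of rat primary cortical cells received chemical at DIV 7 and were fixed at DIV 12, after glial arrest with AraC at DIV 5. Neurite length was measured by automated imaging of MAP2 immunofluorescence.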

[3] = TAMU_PeakParms_SingleDonor1434_Chronotropy: Texas A&M University (TAMU) 1.5-hr Human Induced Pluripotent Stem Cell (iPSC)-derived Cardiomyocytes Calcium (Ca+2) Flux Assay for Cardiotoxicity: Chronotropy (changes in peak frequency) (AID 2284217); conditions: actives raise or lower the signal
Summary of the method: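 iPSC-derived cardiomyocytes (single donor 1434) dosed at 0.2, 1, 10 and 100 uM in 0.5% DMSO for 1.5 h at 37C; Ca2+ dye fluorescence gave average beat frequency. Zero-beat points removed; bidirectional fit versus DMSO, POD as EC05.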

[4] = CCTE_Mundy_HCI_Cortical_Synap_Neur_Matur_SynapseCount: CCTE's Synaptogenesis and Neurite Maturation Assay in rat cortical cells for Synapse Count, Mundy Lab (AID 2284218)
Summary of the method: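 Cells were plated, allowed 2 hr to attach, treated with AraC at DIV 5, then exposed to chemicals from DIV 7 until DIV 12. After fixation and MAP2/synaptophysin immunolabelling, synapses per neuron were quantified by automated imaging against DMSO.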

[5] = CCTE_Mundy_HCI_hN2_NOG_NeuriteCount: CCTE's Neurite Outgrowth Assay in human hN2 cells for Neurite Count, Mundy Lab (AID 2284219; active means hit-call score of the fitted dose curve at least 0.9, where 1 is the maximum)
Summary of the method: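 In this morphology assay, hNP1-derived neurons received test chemical 2 h post-plating and were fixed two days later in warm paraformaldehyde/sucrose containing Hoechst 33342. Neurites, labelled by rabbit anti-βIII-tubulin (1:800) and Alexa Fluor-488 (1:500), were counted automatically.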

[6] = CCTE_Mundy_HCI_hN2_NOG_NeuriteLength: CCTE's Neurite Outgrowth Assay in human hN2 cells for Neurite Length, Mundy Lab (AID 2284220; active means hit-call score of the fitted dose curve at least 0.9, where 1 is the maximum)
Summary of the method: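 Using βIII-tubulin immunofluorescence and Hoechst nuclear counterstain, this component quantifies neurite length in hNP1-derived neurons.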

[7] = CCTE_Mundy_HCI_hN2_NOG_NeuronCount: CCTE's Neurite Outgrowth Assay in human hN2 cells for Neuron Count, Mundy Lab (AID 2284221; active means hit-call score of the fitted dose curve at least 0.9, where 1 is the maximum)
Summary of the method: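 Read-out is the number of betaIII-tubulin-positive neurons imaged by automated high-content analysis, with DMSO as negative control.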

[8] = CCTE_Mundy_HCI_Cortical_Synap_Neur_Matur_CellBodySpotCount: CCTE's Synaptogenesis and Neurite Maturation Assay in rat cortical cells for Cell Body Spot Count, Mundy Lab (AID 2284223)
Summary of the method: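 Primary rat cortical cultures, AraC added at DIV 5; dosed DIV 7 through DIV 12 […]. Fixed, stained for MAP2 and synaptophysin with Hoechst; cell body-associated synaptophysin puncta per neuron counted by high-content imaging, loss vs DMSO.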

[9] = CCTE_Mundy_HCI_hNP1_Pro_ResponderAvgInten: CCTE's Proliferation Assay in human neuroprogenitor cells, Mundy Lab (AID 2284224; active means hit-call score of the fitted dose curve at least 0.9, where 1 is the maximum;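 further: human neural progenitor cells hNP1 derived from WA09 embryonic stem cells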)
Summary of the method: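 Human neuroprogenitors (hNP1, WA09 lineage) receive test chemical after 40 to 44 hours of attachment. A four-hour BrdU pulse begins twenty hours later, followed by fixation and high content imaging; signal is referenced to DMSO controls.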

[10] = TAMU_HCS_1.5hr_SingleDonor1434_Cytotoxicity: Cytotoxicity Assessment using High-content Screening (HCS) Fluorescent Imaging for the Texas A&M University (TAMU) 1.5-hr Human Induced Pluripotent Stem Cell (iPSC)-derived Cardiotoxicity Assay (AID 2284234; active means hit-call score of the fitted dose curve at least 0.9, where 1 is the maximum)
Summary of the method: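 Nuclear counts from Hoechst 33342 imaging define cytotoxicity here, with EC10 (10% cell-count loss relative to DMSO) as point of departure. iPSC cardiomyocytes received 0.2-100 uM test chemical in 0.5% DMSO for 1.5 h at 37 C.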

[11] = BSK_BT_PBMCCytotoxicity: PBMC Cytotoxicity Assessment in the BioMAP Diversity Plus: BT Assay (AID 2284225); conditions: primary human B cells with PBMC;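 further: PBMC viability measured by Alamar Blue dye reduction fluorescence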
Summary of the method: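 Viability by Alamar Blue reduction (6 h, ex/em 546/580 nm) after 90 h culture of SEB/TSST-1-activated PBMC (20 ng/mL each) given compound 1 h before activation. DMSO served as baseline for curve fitting.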

[12] = read-out: Secreted IgG (sIgG), gene 3500; experiment: BSK_BT_sIgG: BioMAP Diversity Plus: BT Assay for Secreted IgG (sIgG) Biomarker Activity (AID 2284226); conditions: primary human B cells with PBMC
Summary of the method: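 Cells (B cells with peripheral blood mononuclear cells) are dosed, cultured 24 h, then supernatant IgG is measured by ELISA. DMSO serves as negative control; curves are fitted for signal increase.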

[13] = BSK_BT_Bcell_Proliferation: Viability Assessment in the BioMAP Diversity Plus: BT Assay for B cell Proliferation (AID 2284227); conditions: primary human B cells with PBMC
Summary of the method: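 Human B cells co-cultured with PBMC were dosed with test chemicals and relative cell number was quantified by SRB staining at 72 h. Cells were fixed in 10% TCA, stained with 0.1% SRB and read at 560 nm. Activity was fitted in the positive direction against DMSO.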

[14] = read-out: Interleukin 6 (IL6), IL6 (gene 3569); experiment: BSK_BT_xIL6: BioMAP Diversity Plus: BT Assay for Interleukin 6 (IL6) Biomarker Activity (AID 2284228); conditions: primary human B cells with PBMC
Summary of the method: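 Human B cell/PBMC co-culture; secreted IL-6 quantified by Luminex xMAP 24 h after chemical dosing, fitted relative to DMSO. Parallel PBMC viability by Alamar Blue after 1 h pretreatment, 20 ng/mL SEB and TSST-1, 90 h incubation.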

[15] = read-out: Interleukin 17A (IL17A), IL17A (gene 3605); experiment: BSK_BT_xIL17A: BioMAP Diversity Plus: BT Assay for Interleukin 17A (IL17A) Biomarker Activity (AID 2284229); conditions: primary human B cells with PBMC
Summary of the method: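 Co-culture of human B cells and PBMC, dosed for 24 h in 96-well format. Secreted IL-17A measured with Luminex xMAP; gain-direction fitting against DMSO as baseline.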

[16] = read-out: Tumor necrosis factor (Homo sapiens) (UniProt P01375); experiment: BSK_BT_xTNFa: BioMAP Diversity Plus: BT Assay for Tumor necrosis factor alpha (TNF-alpha) Biomarker Activity (AID 2284230); conditions: primary human B cells with PBMC
Summary of the method: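 B cells with PBMC in co-culture, dosed and sampled at 24 h; secreted TNF-alpha measured by Luminex xMAP bead assay. Activity fitted in the gain direction against DMSO as negative control and baseline.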

[17] = read-out: Vascular cell adhesion molecule 1 (VCAM1), VCAM1 (gene 7412); experiment: BSK_MyoF_VCAM1: BioMAP Diversity Plus: MyoF Assay for Vascular cell adhesion molecule 1 (VCAM1) Biomarker Activity (AID 2284231); conditions: primary human lung fibroblasts
Summary of the method: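 Primary human lung fibroblasts (BioMAP MyoF system) dosed with chemical, VCAM-1 measured by ELISA 24 hours later. Fitted in the positive direction against DMSO; parallel SRB staining assessed cytotoxicity.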

[18] = CCTE_Mundy_HCI_Cortical_Synap_Neur_Matur_NeuriteCount: CCTE's Synaptogenesis and Neurite Maturation Assay in rat cortical cells for Neurite Count, Mundy Lab (AID 2284222);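 further: exposure from day 7 to day 12 in vitro with readout at day 12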
Summary of the method: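 Rat primary cortical cells; AraC added at DIV 5, chemicals dosed with media change at DIV 7 through DIV 12. MAP2/synaptophysin/Hoechst immunostaining, high-content imaging of neurite number; fitted relative to DMSO.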

[19] = UKN2_HCS_IMR90_cell_viability: Viability Assessment in the University of Konstanz (UKN) Leist Lab Neural Crest Cell Migration Assay in human induced IMR90 Pluripotent Stem Cells (UKN2) (AID 2284233);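 further: viability of neural crest cells differentiated from IMR90 iPSC measured by calcein-AM fluorescence imaging; cells exposed to compound for 24 h after a 24 h migration phase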
Summary of the method: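 cMINC format, iPSC-derived neural crest (IMR90); 24 h migration (EGF/FGF, N2-S), then 24 h toxicant. Calcein-AM/H-33342 stain 30 min; fluorescence intensity by HCS; DMSO-normalised, bidirectional fitting.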

[20] = UKN4_HCS_LUHMES_cell_viability: Viability Assessment in the University of Konstanz (UKN) Leist Lab Neurite Outgrowth Assay in human LUHMES cells (UKN4) (AID 2284232)
Summary of the method: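 Cells switched to differentiation medium at day 0, replated on day 2 in medium lacking cAMP and GDNF, and compound-treated once attached. Live staining began 23.5 h later, imaging followed at 24 h.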

Tumor necrosis factor (Homo sapiens), sequence (P01375 whole entry, looked up): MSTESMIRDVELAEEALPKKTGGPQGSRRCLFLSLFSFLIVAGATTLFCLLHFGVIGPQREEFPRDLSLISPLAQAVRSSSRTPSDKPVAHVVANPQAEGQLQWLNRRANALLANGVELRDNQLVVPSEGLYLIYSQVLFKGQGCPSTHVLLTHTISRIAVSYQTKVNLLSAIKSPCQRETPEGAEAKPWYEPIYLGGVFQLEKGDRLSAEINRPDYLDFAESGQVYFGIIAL

**Q.** Which results are given for `CC(C)(c1ccc(O)cc1)c1ccc(O)cc1`?
**A.** outcome [1]: inactive; AC50 [2]: 50 µM (active); AC50 [3]: 50 µM (active); AC50 [4]: 50 µM (active); AC50 [5]: 77.3 µM (active); AC50 [6]: 78.8 µM (active); AC50 [7]: 50 µM (active); outcome [8]: inactive; outcome [9]: inactive; outcome [10]: inactive

**Q.** With `CC(=O)[C@H]1CC[C@H]2[C@@H]3CCC4=CC(=O)CC[C@]4(C)[C@H]3CC[C@]12C` as the molecule, how does the outcome [3] read?
**A.** inactive

**Q.** And the outcome [10]?
**A.** inactive

**Q.** For `N#CSCSc1nc2ccccc2s1`, which AC50 [11] is on record?
**A.** 3.65 µM (active)

**Q.** And the AC50 [12]?
**A.** 3.18 µM (active)

**Q.** What about the AC50 [13] of the same molecule?
**A.** 5.47 µM (active)

**Q.** And the AC50 [14]?
**A.** 4.1 µM (active)

**Q.** And the AC50 [15]?
**A.** 4.06 µM (active)

**Q.** And the AC50 [16]?
**A.** 7.28 µM (active)

**Q.** What about the AC50 [17] of the same molecule?
**A.** 4.37 µM (active)

**Q.** With `c1ccc2[nH]c(-c3cscn3)nc2c1` as the molecule, how does the AC50 [3] read?
**A.** 9.92 µM (active)

**Q.** What about the outcome [10] of the same molecule?
**A.** inactive

**Q.** Which outcome [1] does the source give for `CCN(CC)C(=O)c1cccc(C)c1` here?
**A.** inactive

**Q.** What about the outcome [2] of the same molecule?
**A.** inactive

**Q.** What about the outcome [4] of the same molecule?
**A.** inactive

**Q.** What about the outcome [18] of the same molecule?
**A.** inactive

**Q.** And the outcome [8]?
**A.** inactive

**Q.** What about the outcome [9] of the same molecule?
**A.** inactive

**Q.** What about the outcome [19] of the same molecule?
**A.** inactive

**Q.** For `S=C([S-])NCCNC(=S)[S-].[Mn+2]`, which outcome [1] is on record?
**A.** inactive

**Q.** And the outcome [2]?
**A.** inactive

**Q.** What about the outcome [4] of the same molecule?
**A.** inactive

**Q.** What about the outcome [5] of the same molecule?
**A.** inactive

**Q.** What about the outcome [6] of the same molecule?
**A.** inactive

**Q.** What about the outcome [7] of the same molecule?
**A.** inactive

**Q.** What about the outcome [8] of the same molecule?
**A.** inactive

**Q.** What about the AC50 [20] of the same molecule?
**A.** 3.31 µM (active)

**Q.** What about the AC50 [19] of the same molecule?
**A.** 16.1 µM (active)

**Q.** For `C#CCOC(=O)[C@@H](C)Oc1ccc(Oc2ncc(Cl)cc2F)cc1`, which outcome [1] is on record?
**A.** inactive

**Q.** What about the outcome [2] of the same molecule?
**A.** inactive

**Q.** What about the outcome [4] of the same molecule?
**A.** inactive

**Q.** And the outcome [18]?
**A.** inactive

**Q.** What about the outcome [8] of the same molecule?
**A.** inactive

**Q.** And the AC50 [9]?
**A.** 50 µM (active)

**Q.** What about the outcome [19] of the same molecule?
**A.** inactive

**Q.** With `CC1(C)C(C=C(Cl)Cl)C1C(=O)OCc1cccc(Oc2ccccc2)c1` (centres undefined) as the molecule, how does the AC50 [1] read?
**A.** 83.7 µM (active)

**Q.** What about the AC50 [2] of the same molecule?
**A.** 8.65 µM (active)

**Q.** And the outcome [3]?
**A.** inactive

**Q.** And the AC50 [4]?
**A.** 9.11 µM (active)

**Q.** And the outcome [5]?
**A.** inactive

**Q.** What about the outcome [6] of the same molecule?
**A.** inactive

**Q.** What about the AC50 [7] of the same molecule?
**A.** 20.2 µM (active)

**Q.** What about the outcome [18] of the same molecule?
**A.** inactive

**Q.** What about the outcome [8] of the same molecule?
**A.** inactive

**Q.** And the outcome [9]?
**A.** inactive
